According to PubChem BioAssay AID1159580 (chemical genetic matrix, 2015):
The campaign covered roughly 5,500 compounds. About 2,000 (36%) were called active. About 18% were inconclusive and are not listed. No stated cut-off is given here; in the data, active means normalized growth mostly below about 0.91 (no sharp cut-off); inconclusive means no clear call, values can overlap the other calls; inactive means mostly above about 0.92. The list shows a part of the results.

Assay: chemical genetic growth profiling, strain panel (AID 1159580);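 further: tested at 20 µM; growth read once vehicle control cultures reached saturation at 30 °C; 1 = growth at the plate median or of vehicle wells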
Details: growth OD

Measured: normalized growth

Oc1cc(O)c2c(c1)O[C@H](c1ccc(O)c(O)c1)[C@@H](O)C2
inactive: S. cerevisiae deletion strains, locus YJR066W, strain TOR1, stronger effect = lower value 0.927 | S. cerevisiae deletion strains, locus YJR075W, strain HOC1, stronger effect = lower value 1 | S. cerevisiae deletion strains, locus YKL009W, strain mrt4, stronger effect = lower value 0.991 | S. cerevisiae deletion strains, locus YKL068W, stronger effect = lower value 0.977 | S. cerevisiae deletion strains, locus YKL085W, strain MDH1 (second series), stronger effect = lower value 0.981 | S. cerevisiae deletion strains, locus YKL085W, strain MDH1, stronger effect = lower value 0.981 | S. cerevisiae deletion strains, locus YKL160W, strain elf1, stronger effect = lower value 1.02 | S. cerevisiae deletion strains, locus YKR001C, strain vps1, stronger effect = lower value 1.03 | S. cerevisiae deletion strains, locus YKR026C, strain gcn3, stronger effect = lower value 0.973 | S. cerevisiae deletion strains, locus YKR091W, strain srl3, stronger effect = lower value 1.01 | S. cerevisiae deletion strains, locus YLL001W, strain dnm1, stronger effect = lower value 1.01 | S. cerevisiae deletion strains, locus YLL026W, stronger effect = lower value 1 | S. cerevisiae deletion strains, locus YLL041C, strain sdh2, stronger effect = lower value 1.01 | S. cerevisiae deletion strains, locus YLR027C, strain aat2, stronger effect = lower value 1.02 | S. cerevisiae deletion strains, locus YLR039C, strain RIC1, stronger effect = lower value 0.919 | S. cerevisiae deletion strains, locus YLR058C, strain SHM2, stronger effect = lower value 0.973 | S. cerevisiae deletion strains, locus YLR102C, strain apc9, stronger effect = lower value 0.985 | S. cerevisiae deletion strains, locus YLR113W, strain HOG1, stronger effect = lower value 0.987 | S. cerevisiae deletion strains, locus YLR221C, strain rsa3, stronger effect = lower value 1.02 | S. cerevisiae deletion strains, locus YLR258W, strain gsy2, stronger effect = lower value 1 | S. cerevisiae deletion strains, locus YLR262C, strain YPT6 (second series), stronger effect = lower value 1.02 | S. cerevisiae deletion strains, locus YLR262C, strain YPT6, stronger effect = lower value 0.945 | S. cerevisiae deletion strains, locus YLR268W, strain sec22, stronger effect = lower value 1.02 | S. cerevisiae deletion strains, locus YLR320W, strain mms22, stronger effect = lower value 1.01 | S. cerevisiae deletion strains, locus YLR330W, strain CHS5, stronger effect = lower value 1 | S. cerevisiae deletion strains, locus YLR342W, strain FKS1 (second series), stronger effect = lower value 1.02 | S. cerevisiae deletion strains, locus YLR342W, strain FKS1, stronger effect = lower value 1.01 | S. cerevisiae deletion strains, locus YLR357W, strain rsc2, stronger effect = lower value 0.987 | S. cerevisiae deletion strains, locus YLR370C, strain arc18, stronger effect = lower value 1.01 | S. cerevisiae deletion strains, locus YLR371W, strain rom2, stronger effect = lower value 1.01 | S. cerevisiae deletion strains, locus YLR384C, strain iki3, stronger effect = lower value 0.997 | S. cerevisiae deletion strains, locus YLR418C, strain cdc73, stronger effect = lower value 0.965 | S. cerevisiae deletion strains, locus YML016C, strain PPZ1, stronger effect = lower value 0.999 | S. cerevisiae deletion strains, locus YML032C, strain rad52, stronger effect = lower value 0.947 | S. cerevisiae deletion strains, locus YML120C, strain ndi1, stronger effect = lower value 1.01 | S. cerevisiae deletion strains, locus YML124C, strain tub3, stronger effect = lower value 0.985 | S. cerevisiae deletion strains, locus YMR058W, strain fet3, stronger effect = lower value 1.02 | S. cerevisiae deletion strains, locus YMR078C, strain ctf18, stronger effect = lower value 0.984 | S. cerevisiae deletion strains, locus YMR125W, strain sto1, stronger effect = lower value 1.01 | S. cerevisiae deletion strains, locus YMR129W, stronger effect = lower value 1.02 | S. cerevisiae deletion strains, locus YMR205C, strain PFK2, stronger effect = lower value 1 | S. cerevisiae deletion strains, locus YMR223W, strain ubp8, stronger effect = lower value 0.972 | S. cerevisiae deletion strains, locus YMR231W, strain pep5, stronger effect = lower value 1 | S. cerevisiae deletion strains, locus YMR263W, strain SAP30, stronger effect = lower value 0.993 | S. cerevisiae deletion strains, locus YMR307W, strain GAS1, stronger effect = lower value 1.01 | S. cerevisiae deletion strains, locus YNL067W, strain RPL9B, stronger effect = lower value 0.983 | S. cerevisiae deletion strains, locus YNL071W, strain lat1, stronger effect = lower value 1.02 | S. cerevisiae deletion strains, locus YNL128W, strain TEP1, stronger effect = lower value 0.97 | S. cerevisiae deletion strains, locus YNL183C, strain NPR1, stronger effect = lower value 0.95 | S. cerevisiae deletion strains, locus YNL209W, strain ssb2, stronger effect = lower value 1.01 | S. cerevisiae deletion strains, locus YNL233W, strain BNI4, stronger effect = lower value 0.993 | S. cerevisiae deletion strains, locus YNL248C, strain rpa49, stronger effect = lower value 1.03 | S. cerevisiae deletion strains, locus YNL250W, strain rad50, stronger effect = lower value 0.981 | S. cerevisiae deletion strains, locus YNL271C, strain bni1, stronger effect = lower value 0.988 | S. cerevisiae deletion strains, locus YNL298W, strain CLA4, stronger effect = lower value 0.969 | S. cerevisiae deletion strains, locus YNL307C, strain MCK1, stronger effect = lower value 0.989 | S. cerevisiae deletion strains, locus YNL322C, strain KRE1 (second series), stronger effect = lower value 1.01 | S. cerevisiae deletion strains, locus YNL322C, strain KRE1, stronger effect = lower value 0.99 | S. cerevisiae deletion strains, locus YNR049C, strain mso1, stronger effect = lower value 1 | S. cerevisiae deletion strains, locus YNR052C, strain pop2, stronger effect = lower value 0.995 | S. cerevisiae deletion strains, locus YOL012C, strain htz1 1.07 | S. cerevisiae deletion strains, locus YOL147C, strain pex11, stronger effect = lower value 0.979 | S. cerevisiae deletion strains, locus YOR001W, strain rrp6, stronger effect = lower value 1.02 | S. cerevisiae deletion strains, locus YOR061W, strain CKA2, stronger effect = lower value 0.97 | S. cerevisiae deletion strains, locus YOR069W, strain VPS5, stronger effect = lower value 0.994 | S. cerevisiae deletion strains, locus YOR070C, strain gyp1, stronger effect = lower value 0.996 | S. cerevisiae deletion strains, locus YOR080W, strain dia2, stronger effect = lower value 1 | S. cerevisiae deletion strains, locus YOR083W, strain WHI5, stronger effect = lower value 1.02 | S. cerevisiae deletion strains, locus YOR106W, strain vam3, stronger effect = lower value 1.03 | S. cerevisiae deletion strains, locus YOR136W, strain idh2, stronger effect = lower value 1 | S. cerevisiae deletion strains, locus YOR144C, strain elg1, stronger effect = lower value 0.983 | S. cerevisiae deletion strains, locus YOR184W, strain ser1, stronger effect = lower value 0.995 | S. cerevisiae deletion strains, locus YOR231W, strain MKK1, stronger effect = lower value 0.987 | S. cerevisiae deletion strains, locus YOR265W, strain rbl2, stronger effect = lower value 1 | S. cerevisiae deletion strains, locus YOR270C, strain vph1, stronger effect = lower value 1.07 | S. cerevisiae deletion strains, locus YOR290C, strain snf2, stronger effect = lower value 0.971 | S. cerevisiae deletion strains, locus YOR316C, strain cot1, stronger effect = lower value 0.979 | S. cerevisiae deletion strains, locus YPL051W, strain arl3, stronger effect = lower value 1.02 | S. cerevisiae deletion strains, locus YPL078C, strain atp4, stronger effect = lower value 1.01 | S. cerevisiae deletion strains, locus YPL106C, strain sse1, stronger effect = lower value 1 | S. cerevisiae deletion strains, locus YPL240C, strain hsp82, stronger effect = lower value 1 | S. cerevisiae deletion strains, locus YPL256C, strain CLN2, stronger effect = lower value 0.984 | S. cerevisiae deletion strains, locus YPR119W, strain clb2, stronger effect = lower value 0.983 | S. cerevisiae deletion strains, locus YPR141C, strain kar3, stronger effect = lower value 0.972 | S. cerevisiae deletion strains, locus YPR163C, strain tif3, stronger effect = lower value 0.992 | S. cerevisiae deletion strains, locus YPR167C, strain met16, stronger effect = lower value 0.975 | S. cerevisiae deletion strains, strain wtn01, stronger effect = lower value 1.05 | S. cerevisiae strains, strain wild type, stronger effect = lower value 0.985
